Consider five compounds from PubChem BioAssay.

Active and inactive are the calls of the source.

The test system of assay [1] is PRMT1 (protein arginine N-methyltransferase 1). The assay is described as follows: PRMT1 binders on small-molecule microarrays, primary screen, biochemical, small-molecule microarray, 635 nm fluorescence (AID 1088).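 Further: binding of Prmt1 protein to compounds spotted on small-molecule microarray slides.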 As to conditions: small-molecule microarray binding, higher = more signal.
Assay [2] is described as follows: yeast growth modulation, basal conditions, primary screen, YJM789 clinical isolate, OD600, 24 h (AID 1089).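 Further: growth of clinical yeast isolate S. cerevisiae YJM 789 seeded 1000 cells per well; test concentration not given here.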 The note with it: S. cerevisiae YJM789 growth, higher = more signal, called active from +8 up or from −8 down.
The nature of assay [3]: fission yeast growth modulation, primary screen, strain 972, OD600, 24 h, no modulator (AID 1090).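 Further: basal condition with compound alone and no growth modifier present; test concentration not given here.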 The note with it: S. pombe 972 growth, higher = more signal, called active from +8 up or from −8 down.
A short description of assay [4]: S. cerevisiae growth modulation with rapamycin, primary screen, strain BY4716, OD600, 96 h (AID 1091). Further: test concentration not given here. As to conditions: higher = more signal, called active from +8 up or from −8 down.
Assay [5] addresses Torsin-1A-interacting protein 2 (Homo sapiens) (UniProt Q8NFQ8). The assay can be described thus: LULL1 binders on small-molecule microarray, primary screen, cell lysate, human LULL1 lysate, 635/667 nm fluorescence (AID 1092).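 Further: probe is lysate of COS7 cells overexpressing human LULL1; score merges per-feature 667 nm fluorescence with signal-to-noise.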 As to conditions: hLULL1 lysate binding, 635 nm fluorescence, higher = more signal.
Assay [6] in a line: E. coli growth modulation, two-sided OD650, primary screen, E. coli filamentation project, strain DRC41, 24 h (AID 1093).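 Further: MC1000 strain lacking acrAB efflux and sulA so SOS filamentation is blocked; test concentration not given here.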 The note with it: OD650, 24 h, higher = more signal, called active from +8 up or from −8 down.
A short description of assay [7]: small-molecule microarray binders of probe aLefty2, primary screen, biochemical, biotinylated probe, 635/667 nm fluorescence (AID 1094).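 Further: score merges spot fluorescence near 667 nm with spot signal-to-noise ratio.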 As to conditions: higher = more signal.
Assay [8] concerns Noggin (protein binding on small-molecule microarray). The assay is described as follows: Noggin binders on small-molecule microarray, primary screen, biochemical, 635/667 nm fluorescence (AID 1095).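 Further: score merges 667 nm feature fluorescence with signal to noise over triplicate slides.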 As to conditions: 635 nm fluorescence, higher = more signal.
Assay [9] concerns the target Neurogenic locus notch homolog protein 3 (Homo sapiens) (UniProt Q9UM47). The assay is described as follows: NOTCH3 binders on small-molecule microarray, primary screen, biochemical, 635/667 nm fluorescence (AID 1096). As to conditions: NOTCH3 binding, 635 nm fluorescence, higher = more signal.
A short description of assay [10]: small-molecule microarray binders of probe aEGFR, primary screen, biochemical, biotinylated probe, 635/667 nm fluorescence (AID 1097).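 Further: probe is a biotinylated anti-EGFR antibody binding compounds printed on slides; score combines fluorescence near 667 nm and signal to noise of each spot.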 The note with it: higher = more signal.
In assay [11] the test system is Plasmodium falciparum Sir2 (PF13_0152, Sir2A). The assay can be described thus: pfSir2 binders on small-molecule microarrays, primary screen, biochemical, small-molecule microarray, 635 nm fluorescence (AID 1098).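 Further: score merges spot fluorescence intensity with its signal-to-noise ratio.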 The note with it: small-molecule microarray binding, fluorescence 635 nm; higher = more signal.
Assay [12] can be described thus: small-molecule microarray binders of probe aDKK1, primary screen, biochemical, biotinylated probe, 635/667 nm fluorescence (AID 1099).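 Further: score merges 667nm spot fluorescence with signal to noise across triplicate slides; reference of the scale not given here.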 As to conditions: higher = more signal.
A short description of assay [13]: small-molecule microarray binders of probe aCHRDL2, primary screen, biochemical, biotinylated probe, 635/667 nm fluorescence (AID 1100). As to conditions: higher = more signal.
A short description of assay [14]: splicing luciferase reporter signal modulators, primary screen, spliceosome inhibition project, cell-based, HEK293, splice +/- reporter (AID 1101).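 Further: HEK293 cells carrying a splicing-competent luciferase reporter gene; test concentration not given here.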 As to conditions: luminescence, 24 h, higher = more signal, called active from +8 up or from −8 down. For orientation: In a reporter assay the amount or activity of a reporter protein is the signal.
Assay [15] has as its target Fibroblast growth factor 10 (Homo sapiens) (UniProt O15520). The assay is described as follows: FGF10 binders on small-molecule microarrays, primary screen, biochemical, small-molecule microarray, 635 nm fluorescence (AID 1102). As to conditions: FGF10 binding, fluorescence 635 nm, higher = more signal.
The subject of assay [16] is glycogen synthase kinase-3 (GSK3A per assay name; protocol says GSK3B). The assay can be described thus: GSK3 binders on small-molecule microarrays, primary screen, biochemical, small-molecule microarray, 635 nm fluorescence, GSK3A (AID 1103). Further: the record names both GSK3A and GSK3B. The note with it: small-molecule microarray binding, fluorescence 635 nm; higher = more signal.
Assay [17] has as its target Epidermal growth factor receptor (Homo sapiens) (UniProt P00533). The assay can be described thus: EGFR binders on small-molecule microarrays, primary screen, biochemical, small-molecule microarray, 635 nm fluorescence (AID 1104).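 Further: score merges 667 nm emission intensity with spot signal to noise over triplicate slides.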 The note with it: EGFR binding, higher = more signal.
Assay [18] has as its target Follistatin-related protein 3 (Homo sapiens) (UniProt O95633). The assay can be described thus: FSTL3 binders on small-molecule microarrays, primary screen, biochemical, small-molecule microarray, 635 nm fluorescence (AID 1105).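 Further: score merges emission near 667 nm and signal to noise per printed spot across three slides.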 The note with it: FSTL3 binding, higher = more signal.
Assay [19] has as its target Dickkopf-related protein 1 (Homo sapiens) (UniProt O94907). The assay can be described thus: DKK1 binders on small-molecule microarrays, primary screen, biochemical, small-molecule microarray, 635 nm fluorescence scan (AID 1106).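 Further: score merges emission near 667 nm with signal to noise over three replicate slides.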 The note with it: DKK1 binding, higher = more signal.
The subject of assay [20] is Inhibin beta A chain (activin A). The assay can be described thus: INHBA (activin A) binders on microarrays, primary screen, biochemical, small-molecule microarray, 635 nm fluorescence scan (AID 1107).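 Further: mouse activin A protein probed at 4.33 µg/mL on printed slides; score merges bound-protein fluorescence near 667 nm with spot signal-to-noise.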 As to conditions: small-molecule microarray binding, higher = more signal.

Chain of Fibroblast growth factor 10 (Homo sapiens) (O15520 whole entry, looked up): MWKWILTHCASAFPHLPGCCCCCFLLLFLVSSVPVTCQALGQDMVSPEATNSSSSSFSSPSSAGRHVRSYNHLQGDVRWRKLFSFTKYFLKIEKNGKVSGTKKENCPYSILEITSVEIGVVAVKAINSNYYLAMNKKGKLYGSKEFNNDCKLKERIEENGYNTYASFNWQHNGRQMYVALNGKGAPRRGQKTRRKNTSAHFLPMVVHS
Chain of Torsin-1A-interacting protein 2 (Homo sapiens) (Q8NFQ8 whole entry, looked up): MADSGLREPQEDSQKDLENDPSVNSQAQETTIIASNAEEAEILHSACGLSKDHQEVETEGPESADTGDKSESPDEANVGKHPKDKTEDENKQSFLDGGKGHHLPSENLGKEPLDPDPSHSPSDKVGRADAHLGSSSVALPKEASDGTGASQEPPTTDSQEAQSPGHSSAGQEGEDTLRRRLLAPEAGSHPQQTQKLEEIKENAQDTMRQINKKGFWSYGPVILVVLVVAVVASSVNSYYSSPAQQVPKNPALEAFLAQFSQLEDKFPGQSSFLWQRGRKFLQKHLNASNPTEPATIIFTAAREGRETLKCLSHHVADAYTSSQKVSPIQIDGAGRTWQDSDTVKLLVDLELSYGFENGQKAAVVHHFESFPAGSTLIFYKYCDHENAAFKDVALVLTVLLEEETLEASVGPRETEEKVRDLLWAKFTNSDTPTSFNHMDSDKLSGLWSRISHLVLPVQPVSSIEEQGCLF
Chain of Dickkopf-related protein 1 (Homo sapiens) (O94907 whole entry, looked up): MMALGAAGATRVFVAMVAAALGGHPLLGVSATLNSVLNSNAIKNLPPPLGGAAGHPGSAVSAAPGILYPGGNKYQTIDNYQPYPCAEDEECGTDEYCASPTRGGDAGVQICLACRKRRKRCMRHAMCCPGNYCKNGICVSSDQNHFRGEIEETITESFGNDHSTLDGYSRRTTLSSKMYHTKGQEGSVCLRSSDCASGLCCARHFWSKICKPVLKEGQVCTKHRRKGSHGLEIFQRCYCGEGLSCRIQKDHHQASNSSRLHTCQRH
Chain of Neurogenic locus notch homolog protein 3 (Homo sapiens) (Q9UM47 whole entry, looked up): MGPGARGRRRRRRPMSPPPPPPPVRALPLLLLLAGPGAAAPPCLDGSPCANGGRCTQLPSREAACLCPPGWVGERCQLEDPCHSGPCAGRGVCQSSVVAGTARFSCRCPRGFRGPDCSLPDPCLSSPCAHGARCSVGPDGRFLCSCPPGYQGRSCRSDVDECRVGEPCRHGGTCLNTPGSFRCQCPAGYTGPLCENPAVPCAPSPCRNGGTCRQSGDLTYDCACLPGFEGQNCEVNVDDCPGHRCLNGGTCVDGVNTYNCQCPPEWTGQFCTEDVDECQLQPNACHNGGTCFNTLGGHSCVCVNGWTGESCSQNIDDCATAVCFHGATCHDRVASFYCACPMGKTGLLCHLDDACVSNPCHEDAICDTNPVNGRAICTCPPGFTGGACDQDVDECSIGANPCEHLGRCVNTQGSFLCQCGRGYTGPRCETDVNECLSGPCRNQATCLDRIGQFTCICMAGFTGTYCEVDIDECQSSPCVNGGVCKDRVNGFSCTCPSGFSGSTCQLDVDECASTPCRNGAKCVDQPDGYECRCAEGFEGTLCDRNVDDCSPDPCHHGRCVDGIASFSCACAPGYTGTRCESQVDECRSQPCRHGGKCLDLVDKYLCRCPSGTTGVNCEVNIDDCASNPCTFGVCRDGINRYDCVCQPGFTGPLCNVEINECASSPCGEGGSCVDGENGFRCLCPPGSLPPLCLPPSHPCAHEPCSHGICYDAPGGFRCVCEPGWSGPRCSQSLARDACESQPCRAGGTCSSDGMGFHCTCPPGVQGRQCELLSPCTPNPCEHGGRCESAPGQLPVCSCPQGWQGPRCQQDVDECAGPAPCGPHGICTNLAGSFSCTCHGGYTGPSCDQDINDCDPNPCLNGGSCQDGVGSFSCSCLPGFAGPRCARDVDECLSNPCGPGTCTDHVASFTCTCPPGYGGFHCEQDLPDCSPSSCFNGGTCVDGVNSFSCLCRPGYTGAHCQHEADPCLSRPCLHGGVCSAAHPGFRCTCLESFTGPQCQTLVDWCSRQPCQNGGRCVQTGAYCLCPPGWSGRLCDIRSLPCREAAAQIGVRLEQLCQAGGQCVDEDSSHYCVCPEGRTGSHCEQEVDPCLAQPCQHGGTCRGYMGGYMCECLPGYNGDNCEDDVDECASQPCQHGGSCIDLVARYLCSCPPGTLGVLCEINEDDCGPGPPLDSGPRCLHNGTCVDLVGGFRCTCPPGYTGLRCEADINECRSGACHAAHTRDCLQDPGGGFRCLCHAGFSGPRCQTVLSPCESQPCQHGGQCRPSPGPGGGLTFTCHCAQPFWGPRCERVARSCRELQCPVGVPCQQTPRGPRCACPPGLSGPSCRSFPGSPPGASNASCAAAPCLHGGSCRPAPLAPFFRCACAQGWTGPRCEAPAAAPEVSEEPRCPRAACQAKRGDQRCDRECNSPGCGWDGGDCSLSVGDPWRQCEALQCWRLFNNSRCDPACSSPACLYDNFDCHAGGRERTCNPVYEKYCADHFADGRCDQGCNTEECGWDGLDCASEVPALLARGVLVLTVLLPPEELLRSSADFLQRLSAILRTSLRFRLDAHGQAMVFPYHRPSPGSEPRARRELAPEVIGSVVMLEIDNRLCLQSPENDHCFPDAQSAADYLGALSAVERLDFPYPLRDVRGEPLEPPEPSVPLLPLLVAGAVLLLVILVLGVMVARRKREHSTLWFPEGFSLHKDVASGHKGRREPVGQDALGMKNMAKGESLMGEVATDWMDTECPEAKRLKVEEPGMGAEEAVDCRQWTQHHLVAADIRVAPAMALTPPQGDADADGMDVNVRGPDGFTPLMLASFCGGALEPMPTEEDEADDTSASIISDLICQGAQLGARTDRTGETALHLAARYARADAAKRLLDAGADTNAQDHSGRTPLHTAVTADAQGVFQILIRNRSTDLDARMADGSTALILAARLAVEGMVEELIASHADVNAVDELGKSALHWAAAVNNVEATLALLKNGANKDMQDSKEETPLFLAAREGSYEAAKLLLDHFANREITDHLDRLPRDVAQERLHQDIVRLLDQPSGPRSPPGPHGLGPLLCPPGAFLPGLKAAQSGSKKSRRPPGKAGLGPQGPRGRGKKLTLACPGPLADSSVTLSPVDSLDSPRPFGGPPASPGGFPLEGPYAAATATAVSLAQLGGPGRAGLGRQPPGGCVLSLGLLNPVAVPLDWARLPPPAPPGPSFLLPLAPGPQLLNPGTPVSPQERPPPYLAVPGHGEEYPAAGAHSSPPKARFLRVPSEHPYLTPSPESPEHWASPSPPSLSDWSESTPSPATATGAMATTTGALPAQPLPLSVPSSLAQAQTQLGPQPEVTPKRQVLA
Chain of Epidermal growth factor receptor (Homo sapiens) (P00533 whole entry, looked up): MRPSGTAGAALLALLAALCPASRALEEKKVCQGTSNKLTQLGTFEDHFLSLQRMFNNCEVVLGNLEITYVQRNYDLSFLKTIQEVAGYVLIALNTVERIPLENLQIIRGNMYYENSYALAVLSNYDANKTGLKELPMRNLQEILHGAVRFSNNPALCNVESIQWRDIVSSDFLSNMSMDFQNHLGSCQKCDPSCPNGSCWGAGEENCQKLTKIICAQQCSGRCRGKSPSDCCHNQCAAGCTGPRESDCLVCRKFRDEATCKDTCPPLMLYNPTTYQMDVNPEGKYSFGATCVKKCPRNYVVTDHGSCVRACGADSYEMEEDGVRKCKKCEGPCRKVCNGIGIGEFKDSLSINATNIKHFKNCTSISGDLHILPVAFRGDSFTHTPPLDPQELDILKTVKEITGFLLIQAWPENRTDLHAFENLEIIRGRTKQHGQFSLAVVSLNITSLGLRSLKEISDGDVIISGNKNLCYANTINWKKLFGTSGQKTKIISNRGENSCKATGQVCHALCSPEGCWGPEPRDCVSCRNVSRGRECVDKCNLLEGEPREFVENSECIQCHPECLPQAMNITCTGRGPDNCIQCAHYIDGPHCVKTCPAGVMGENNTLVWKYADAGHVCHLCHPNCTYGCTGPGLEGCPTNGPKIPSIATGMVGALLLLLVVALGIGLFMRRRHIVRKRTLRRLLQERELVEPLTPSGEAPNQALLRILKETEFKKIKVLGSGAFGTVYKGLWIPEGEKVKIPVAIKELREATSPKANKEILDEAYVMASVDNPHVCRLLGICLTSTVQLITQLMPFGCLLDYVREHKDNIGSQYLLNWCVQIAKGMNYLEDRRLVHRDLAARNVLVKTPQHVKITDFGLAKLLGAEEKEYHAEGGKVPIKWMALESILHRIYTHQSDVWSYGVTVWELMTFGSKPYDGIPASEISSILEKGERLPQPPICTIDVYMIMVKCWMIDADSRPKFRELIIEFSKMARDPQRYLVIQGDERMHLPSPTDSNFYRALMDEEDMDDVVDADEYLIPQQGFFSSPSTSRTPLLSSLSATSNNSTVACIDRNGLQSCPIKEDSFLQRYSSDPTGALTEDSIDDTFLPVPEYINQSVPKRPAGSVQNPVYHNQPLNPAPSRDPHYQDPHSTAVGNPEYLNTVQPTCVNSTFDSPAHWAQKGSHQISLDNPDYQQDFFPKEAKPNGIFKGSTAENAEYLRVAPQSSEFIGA
Chain of Follistatin-related protein 3 (Homo sapiens) (O95633 whole entry, looked up): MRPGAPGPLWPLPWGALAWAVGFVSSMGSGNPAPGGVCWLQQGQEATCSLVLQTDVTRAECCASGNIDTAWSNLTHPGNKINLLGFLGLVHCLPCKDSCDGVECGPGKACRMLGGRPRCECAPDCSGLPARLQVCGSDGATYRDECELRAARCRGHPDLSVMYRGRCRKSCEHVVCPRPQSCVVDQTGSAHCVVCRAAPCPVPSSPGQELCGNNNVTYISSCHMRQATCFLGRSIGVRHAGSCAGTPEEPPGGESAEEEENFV

Regarding `COc1ccc([Si](C)(C)[C@@H]2[C@@H](CCO)O[C@]3(C(=O)N(Cc4ccccc4)c4ccccc43)[C@H]2C)cc1`, the composite z-score in assay [1] was 1.06; in assay [5], 0.955; in [7] it was -0.228; in assay [8], 0.0139; in [9], 0.167; in assay [10], -0.143. In addition, the composite z-score in assay [11] was 0.183; in [12], -0.18; in assay [13], -0.455; in assay [15] it was 0.633; in assay [16], 0.16; in assay [17], 0.187. The results for the composite z-score in assay [18], in assay [19] and in [20] were 0.174, 0.104 and -0.0249, respectively. Moreover, the z-score is 0.566 (inactive) in [2]; 0.124 (inactive) in assay [3]; 1.24 (inactive) in assay [4]; 1.73 (inactive) in assay [6]; -0.535 (inactive) in assay [14].
`[N-]=[N+]=NCc1ccccc1C[C@@]1(C(=O)O)N=C(c2ccc(OCCCO)cc2)O[C@@H]1c1ccccc1N=[N+]=[N-]`: the composite z-score was found to be 1.51 in [1]; 3.16 in assay [5]; 0.0189 in assay [7]; 0.0183 in [8]; 1.03 in assay [9]; 0.0316 in assay [10]. Moreover, the composite z-score in assay [11] came to 1.44; in [12], 0.076; in assay [13] it was 0.917; in assay [15], 0.479; in assay [16], 0.771; in assay [17], 0.0583. The composite z-score in [18] is 0.633; in assay [19], -0.688; in [20], 0.911. Besides, the z-score in assay [2] was -0.41 (inactive); in assay [3], -1.02 (inactive); in assay [4], -0.85 (inactive); in assay [6], 0.602 (inactive); in assay [14], -1.11 (inactive).
Turning to `C=CCN1C(=O)[C@@]2(O[C@@H](CCn3cc([C@H](O)c4ccccc4)nn3)[C@H]([Si](C)(C)c3ccc(OC)cc3)[C@H]2C)c2cc(N3CCOC3=O)ccc21`, the composite z-score was 1.15 in assay [1]; 1.8 in assay [5]; -0.0463 in [7]; -0.0328 in [8]; 0.131 in assay [9]; -0.121 in assay [10]. Moreover, the composite z-score in assay [11] is -0.412; in assay [12] it was 0.16; in assay [13], 0.338; in assay [15], 0.0752; in assay [16], 0.472; in assay [17], 0.135. Further, the composite z-score in [18] was -0.0856; in assay [19], 0.216; in assay [20], 0.392. Further, the z-score in assay [2] was -1.26 (inactive); in [3], -1.88 (inactive); in assay [4], -0.723 (inactive); in [6] it was 2.19 (inactive); in assay [14] it was -2.62 (inactive).
Turning to `COC(=O)C1=CC(c2ccc(CO)cc2)=CC(C2CC2)N(Cc2sc3ccccc3c2Cl)C=C1C(=O)OC` (stereo not given), the composite z-score came to 1.55 in [1]; 3.07 in [5]; 0.214 in assay [7]; 0.331 in assay [8]; 1.1 in assay [9]; 0.157 in assay [10]. The composite z-score in assay [11] stood at 1.55; in [12] it was 1.02; in assay [13], 0.978; in assay [15] it was 0.855; in assay [16] it was 1.3; in assay [17] it was 0.242. Also, the composite z-score worked out at 1.19 in assay [18], 0.304 in assay [19] and 0.715 in assay [20]. The z-score was -2.21 (inactive) in assay [2]; -5.52 (inactive) in [3]; -1.12 (inactive) in assay [4]; -2.06 (inactive) in assay [6]; -1.16 (inactive) in [14].
As to `CCc1cccc(NC(=O)O[C@H]2[C@H](OC(=O)Nc3ccccc3)[C@@H](OC(=O)Nc3ccccc3)[C@@H](OC)O[C@@H]2CO)c1`, the composite z-score in assay [1] was 1.54; in assay [5], 3.25; in assay [7], -0.142; in assay [8], 1.81; in assay [9], 1.06; in [10], -0.0549. The composite z-score was 1.35 in [11]; 0.169 in assay [12]; 0.37 in [13]; 1.54 in [15]; 1.07 in assay [16]; 0.0832 in assay [17]. Further, the composite z-score turned out to be 1.41 in [18], 0.319 in assay [19] and 0.451 in assay [20]. The z-score in [2] is 1.77 (inactive); in assay [3], 2.57 (inactive); in assay [4], 1.97 (inactive); in assay [6], -0.0576 (inactive); in [14] it was -0.0187 (inactive).
